Experimental data: the supplement of paper PMC8975748
Where a name gives a salt, the structure may show the parent alone. ± gives the standard deviation of the averaged measurements.

Assays:
[1] = system: Saccharomyces cerevisiae BY4741 SeMeCo community; assay: mean cell size (pixel area) (pixels); higher = larger cells; settings: 10 µM; 24 h; SM minimal medium
Outline: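 Plates of 384 wells were acoustically predosed with drug at a final 10 µM in SM medium, and 70 µl of a Saccharomyces cerevisiae BY4741 preculture diluted from OD600 = 1.0 to OD600 = 0.3 was added for 24 h. The yeast formed a four-plasmid fluorescent community in which each plasmid complements one auxotrophy and carries a fluorescent marker. Fixed cells were imaged by automated confocal microscopy and analysed in Harmony for mean cell pixel area per well. Values are means of 3 replicates. Same SeMeCo high-content imaging drug screen: Selleck FDA-approved drugs at 10 µM, 24 h in SM medium, 384-well plates, 3 replicates.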

[2] = system: Saccharomyces cerevisiae BY4741 SeMeCo community; assay: z-score of prototroph abundance vs DMSO median; higher = larger share of this subpopulation than in DMSO controls; settings: 10 µM; 24 h; SM minimal medium; subpopulation (auxotrophy): Prototroph
Outline: (§1)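 A Saccharomyces cerevisiae BY4741 community carried four plasmids, each restoring one auxotrophy and encoding a distinct fluorescent protein. It was pre-grown overnight to OD600 1.0, diluted to 0.3, and 70 µl was added to 384-well plates acoustically predosed with library drugs (10 µM final), then grown 24 h in minimal SM medium. Cells were paraformaldehyde-fixed and imaged by automated confocal microscopy, with single-auxotroph fluorescent strains setting thresholds and autofluorescence correction. Each subpopulation's abundance was scored as a z-score against the vehicle-well median.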

[3] = system: Saccharomyces cerevisiae BY4741 SeMeCo community; assay: z-score of subpopulation abundance vs DMSO median, subpopulation auxotrophic for M; higher = larger share of this subpopulation than in DMSO controls; settings: 10 µM; 24 h; SM minimal medium; subpopulation (auxotrophy): M
Outline: as §1

[4] = system: Saccharomyces cerevisiae BY4741 SeMeCo community; assay: z-score of subpopulation abundance vs DMSO median, subpopulation auxotrophic for L; higher = larger share of this subpopulation than in DMSO controls; settings: 10 µM; 24 h; SM minimal medium; subpopulation (auxotrophy): L
Outline: as §1

[5] = system: Saccharomyces cerevisiae BY4741 SeMeCo community; assay: z-score of subpopulation abundance vs DMSO median, subpopulation auxotrophic for U; higher = larger share of this subpopulation than in DMSO controls; settings: 10 µM; 24 h; SM minimal medium; subpopulation (auxotrophy): U
Outline: as §1

[6] = system: Saccharomyces cerevisiae BY4741 SeMeCo community; assay: z-score of subpopulation abundance vs DMSO median, subpopulation auxotrophic for H; higher = larger share of this subpopulation than in DMSO controls; settings: 10 µM; 24 h; SM minimal medium; subpopulation (auxotrophy): H
Outline: as §1

[7] = system: Saccharomyces cerevisiae BY4741 SeMeCo community; assay: z-score of subpopulation abundance vs DMSO median, subpopulation auxotrophic for LU; higher = larger share of this subpopulation than in DMSO controls; settings: 10 µM; 24 h; SM minimal medium; subpopulation (auxotrophy): LU
Outline: as §1

[8] = system: Saccharomyces cerevisiae BY4741 SeMeCo community; assay: z-score of subpopulation abundance vs DMSO median, subpopulation auxotrophic for LM; higher = larger share of this subpopulation than in DMSO controls; settings: 10 µM; 24 h; SM minimal medium; subpopulation (auxotrophy): LM
Outline: as §1

[9] = system: Saccharomyces cerevisiae BY4741 SeMeCo community; assay: z-score of subpopulation abundance vs DMSO median, subpopulation auxotrophic for HM; higher = larger share of this subpopulation than in DMSO controls; settings: 10 µM; 24 h; SM minimal medium; subpopulation (auxotrophy): HM
Outline: as §1

[10] = system: Saccharomyces cerevisiae BY4741 SeMeCo community; assay: z-score of subpopulation abundance vs DMSO median, subpopulation auxotrophic for UM; higher = larger share of this subpopulation than in DMSO controls; settings: 10 µM; 24 h; SM minimal medium; subpopulation (auxotrophy): UM
Outline: as §1

[11] = system: Saccharomyces cerevisiae BY4741 SeMeCo community; assay: z-score of subpopulation abundance vs DMSO median, subpopulation auxotrophic for HL; higher = larger share of this subpopulation than in DMSO controls; settings: 10 µM; 24 h; SM minimal medium; subpopulation (auxotrophy): HL
Outline: as §1

[12] = system: Saccharomyces cerevisiae BY4741 SeMeCo community; assay: z-score of subpopulation abundance vs DMSO median, subpopulation auxotrophic for HLU; higher = larger share of this subpopulation than in DMSO controls; settings: 10 µM; 24 h; SM minimal medium; subpopulation (auxotrophy): HLU
Outline: as §1

[13] = system: Saccharomyces cerevisiae BY4741 SeMeCo community; assay: z-score of subpopulation abundance vs DMSO median, subpopulation auxotrophic for HLM; higher = larger share of this subpopulation than in DMSO controls; settings: 10 µM; 24 h; SM minimal medium; subpopulation (auxotrophy): HLM
Outline: as §1

[14] = system: Saccharomyces cerevisiae BY4741 SeMeCo community; assay: z-score of subpopulation abundance vs DMSO median, subpopulation auxotrophic for HUM; higher = larger share of this subpopulation than in DMSO controls; settings: 10 µM; 24 h; SM minimal medium; subpopulation (auxotrophy): HUM
Outline: as §1

[15] = system: Saccharomyces cerevisiae BY4741 SeMeCo community; assay: z-score of subpopulation abundance vs DMSO median, subpopulation auxotrophic for LUM; higher = larger share of this subpopulation than in DMSO controls; settings: 10 µM; 24 h; SM minimal medium; subpopulation (auxotrophy): LUM
Outline: as §1

[16] = system: Saccharomyces cerevisiae BY4741 SeMeCo community; assay: z-score of subpopulation abundance vs DMSO median, subpopulation auxotrophic for HLUM; higher = larger share of this subpopulation than in DMSO controls; settings: 10 µM; 24 h; SM minimal medium; subpopulation (auxotrophy): HLUM
Outline: as §1

[17] = system: Saccharomyces cerevisiae BY4741 SeMeCo community; assay: z-score of subpopulation abundance vs DMSO median, subpopulation auxotrophic for HU; higher = larger share of this subpopulation than in DMSO controls; settings: 10 µM; 24 h; SM minimal medium; subpopulation (auxotrophy): HU
Outline: as §1

Compound | mean cell size [1] | z-score of prototroph abundance [2] | z-score of subpopulation abundance [3] | z-score of subpopulation abundance [4] | z-score of subpopulation abundance [5] | z-score of subpopulation abundance [6] | z-score of subpopulation abundance [7] | z-score of subpopulation abundance [8] | z-score of subpopulation abundance [9] | z-score of subpopulation abundance [10] | z-score of subpopulation abundance [11] | z-score of subpopulation abundance [12] | z-score of subpopulation abundance [13] | z-score of subpopulation abundance [14] | z-score of subpopulation abundance [15] | z-score of subpopulation abundance [16] | z-score of subpopulation abundance [17]
CCCC(=O)OCOC(=O)C1=C(C)NC(C)=C(C(=O)OC)C1c1cccc(Cl)c1Cl (centres undefined) [Clevidipine Butyrate] | 12.4 ± 0.13 | 1.07 | 4.72 | 2.14 | -3.89 | 1.96 | -5.98 | 3.42 | 2.78 | -5.87 | 2.31 | -3.55 | 3.24 | -4.83 | -4.1 | 0.59 | –
CN(C)CCN1C(=O)c2cccc3cc(N)cc(c23)C1=O [Amonafide] | 12.29 ± 0.1 | 0.47 | 0.34 | -0.4 | – | 0.02 | -0.78 | 1.08 | -0.01 | -0.24 | -0.12 | 0.2 | -0.38 | -0.09 | 0.44 | -0.08 | –
CN1[C@@H]2CC[C@H]1C[C@@H](OC(=O)c1c[nH]c3ccccc13)C2 [Tropisetron] | 12.15 ± 0.079 | -1.48 | 1.72 | 1.61 | -0.36 | 0.66 | 0.87 | 1.96 | 2.08 | 0.48 | 1.63 | 1.41 | 1.12 | 0.95 | 1.16 | – | 0.59
CO/N=C(\C(=O)N[C@@H]1C(=O)N2C(C(=O)O)=C(COC(C)=O)CS[C@H]12)c1csc(N)n1 [Cefotaxime sodium] | 12.36 ± 0.028 | -0.43 | 0.24 | -0.14 | 1.03 | -0.66 | 0.37 | 1.08 | -0.37 | 0.17 | -0.46 | 0.33 | 0 | -0.16 | 0.05 | – | -0.11
CC[C@@]1(O)C(=O)OCc2c1cc1n(c2=O)Cc2cc3c(CN(C)C)c(O)ccc3nc2-1 [Topotecan HCl] | 12.5 ± 0.14 | 1.13 | 1.3 | 0.17 | -1.89 | 0.59 | -1.86 | 0.34 | 0.51 | -1.6 | 0.17 | -0.87 | 0.12 | -0.98 | -0.62 | -0.39 | –
Cc1ncc([N+](=O)[O-])n1CCO [Metronidazole] | 12.4 ± 0.12 | 0.23 | 0.32 | 0.11 | -0.5 | 0.44 | -0.37 | 0.12 | -0.42 | -0.62 | -0.42 | 0.18 | -0.7 | 0.09 | -0.37 | 0.08 | –
CCN1CCCC1CNC(=O)c1cc(S(N)(=O)=O)ccc1OC (centres undefined) [Sulpiride] | 12.54 ± 0.037 | – | 0.12 | 0.31 | -0.56 | -0.37 | -0.37 | -0.86 | -0.46 | -0.33 | -0.63 | -1.3 | 0.14 | -0.68 | – | 0.02 | –
